Four molecules from ChEMBL document CHEMBL2218924, “A broad activity screen in support of a chemogenomic map for kinase signalling research and drug discovery” (Biochem J, 2013) can be followed below.

The target in assay [1] is T1, Serine/threonine-protein kinase 17A (Homo sapiens) (UniProt Q9UEE5).
T1 sequence (whole entry): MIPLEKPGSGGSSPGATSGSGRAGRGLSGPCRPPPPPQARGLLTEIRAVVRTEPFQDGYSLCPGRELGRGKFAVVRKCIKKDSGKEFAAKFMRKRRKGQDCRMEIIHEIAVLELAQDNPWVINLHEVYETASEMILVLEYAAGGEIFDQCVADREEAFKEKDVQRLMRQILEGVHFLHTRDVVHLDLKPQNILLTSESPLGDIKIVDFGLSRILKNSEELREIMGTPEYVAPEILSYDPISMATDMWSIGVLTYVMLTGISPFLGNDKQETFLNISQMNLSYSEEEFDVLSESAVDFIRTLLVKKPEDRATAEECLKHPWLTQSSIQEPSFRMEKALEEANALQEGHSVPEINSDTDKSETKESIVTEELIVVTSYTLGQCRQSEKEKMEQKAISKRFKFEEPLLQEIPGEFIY
As to conditions: at 10 µM.

For assay [2], the target named is T2, Dual specificity tyrosine-phosphorylation-regulated kinase 2 (Homo sapiens) (UniProt Q92630).
T2 sequence (whole entry): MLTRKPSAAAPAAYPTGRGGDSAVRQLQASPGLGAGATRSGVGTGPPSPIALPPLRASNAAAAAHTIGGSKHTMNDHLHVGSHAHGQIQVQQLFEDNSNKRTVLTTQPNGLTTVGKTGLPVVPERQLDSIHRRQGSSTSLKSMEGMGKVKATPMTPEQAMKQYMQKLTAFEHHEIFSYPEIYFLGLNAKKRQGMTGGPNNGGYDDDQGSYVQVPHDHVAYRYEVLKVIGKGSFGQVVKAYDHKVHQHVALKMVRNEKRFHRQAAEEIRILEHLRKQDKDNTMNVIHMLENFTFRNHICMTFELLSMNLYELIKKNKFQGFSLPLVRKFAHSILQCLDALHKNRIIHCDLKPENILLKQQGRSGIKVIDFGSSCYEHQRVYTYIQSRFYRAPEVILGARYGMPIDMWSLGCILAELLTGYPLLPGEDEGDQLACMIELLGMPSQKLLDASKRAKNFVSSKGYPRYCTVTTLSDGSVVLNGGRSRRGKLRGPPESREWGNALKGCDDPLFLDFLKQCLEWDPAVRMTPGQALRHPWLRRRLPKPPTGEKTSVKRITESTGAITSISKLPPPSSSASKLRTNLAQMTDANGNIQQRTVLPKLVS
Conditions: at 10 µM.

For assay [3], the target named is T3, Ephrin type-A receptor 1 (Homo sapiens) (UniProt P21709).
T3 sequence (whole entry): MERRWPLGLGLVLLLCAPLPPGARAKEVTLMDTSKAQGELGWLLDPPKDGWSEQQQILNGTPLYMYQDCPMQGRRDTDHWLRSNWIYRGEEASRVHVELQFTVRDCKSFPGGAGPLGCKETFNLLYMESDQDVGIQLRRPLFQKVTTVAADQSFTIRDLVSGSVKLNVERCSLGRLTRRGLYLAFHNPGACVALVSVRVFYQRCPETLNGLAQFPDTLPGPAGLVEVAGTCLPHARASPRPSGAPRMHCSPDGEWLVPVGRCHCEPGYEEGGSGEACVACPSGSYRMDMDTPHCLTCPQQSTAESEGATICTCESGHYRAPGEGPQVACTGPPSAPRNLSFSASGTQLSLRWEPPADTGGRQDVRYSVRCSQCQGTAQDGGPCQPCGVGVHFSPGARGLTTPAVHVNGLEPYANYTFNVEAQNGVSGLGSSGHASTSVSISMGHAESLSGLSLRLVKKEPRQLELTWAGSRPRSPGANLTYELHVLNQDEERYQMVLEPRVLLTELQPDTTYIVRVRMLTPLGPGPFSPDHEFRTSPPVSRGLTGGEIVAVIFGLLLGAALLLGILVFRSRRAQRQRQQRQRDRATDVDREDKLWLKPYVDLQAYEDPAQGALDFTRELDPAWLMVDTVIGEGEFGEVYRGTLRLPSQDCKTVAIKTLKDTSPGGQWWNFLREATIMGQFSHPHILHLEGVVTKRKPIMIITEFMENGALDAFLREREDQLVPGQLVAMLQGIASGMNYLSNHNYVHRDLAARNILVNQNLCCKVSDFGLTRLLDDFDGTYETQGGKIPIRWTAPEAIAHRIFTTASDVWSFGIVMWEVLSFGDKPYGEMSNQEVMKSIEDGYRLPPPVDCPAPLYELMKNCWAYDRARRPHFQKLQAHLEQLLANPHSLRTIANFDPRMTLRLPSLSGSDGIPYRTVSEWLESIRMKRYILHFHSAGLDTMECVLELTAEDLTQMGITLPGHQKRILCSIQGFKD
As to conditions: at 1 µM.

The target of assay [4] is T3, Ephrin type-A receptor 1 (Homo sapiens). As to conditions: at 10 µM.
Assay [5] deals with T4, Ephrin type-A receptor 3 (Homo sapiens) (UniProt P29320).
T4 sequence (whole entry): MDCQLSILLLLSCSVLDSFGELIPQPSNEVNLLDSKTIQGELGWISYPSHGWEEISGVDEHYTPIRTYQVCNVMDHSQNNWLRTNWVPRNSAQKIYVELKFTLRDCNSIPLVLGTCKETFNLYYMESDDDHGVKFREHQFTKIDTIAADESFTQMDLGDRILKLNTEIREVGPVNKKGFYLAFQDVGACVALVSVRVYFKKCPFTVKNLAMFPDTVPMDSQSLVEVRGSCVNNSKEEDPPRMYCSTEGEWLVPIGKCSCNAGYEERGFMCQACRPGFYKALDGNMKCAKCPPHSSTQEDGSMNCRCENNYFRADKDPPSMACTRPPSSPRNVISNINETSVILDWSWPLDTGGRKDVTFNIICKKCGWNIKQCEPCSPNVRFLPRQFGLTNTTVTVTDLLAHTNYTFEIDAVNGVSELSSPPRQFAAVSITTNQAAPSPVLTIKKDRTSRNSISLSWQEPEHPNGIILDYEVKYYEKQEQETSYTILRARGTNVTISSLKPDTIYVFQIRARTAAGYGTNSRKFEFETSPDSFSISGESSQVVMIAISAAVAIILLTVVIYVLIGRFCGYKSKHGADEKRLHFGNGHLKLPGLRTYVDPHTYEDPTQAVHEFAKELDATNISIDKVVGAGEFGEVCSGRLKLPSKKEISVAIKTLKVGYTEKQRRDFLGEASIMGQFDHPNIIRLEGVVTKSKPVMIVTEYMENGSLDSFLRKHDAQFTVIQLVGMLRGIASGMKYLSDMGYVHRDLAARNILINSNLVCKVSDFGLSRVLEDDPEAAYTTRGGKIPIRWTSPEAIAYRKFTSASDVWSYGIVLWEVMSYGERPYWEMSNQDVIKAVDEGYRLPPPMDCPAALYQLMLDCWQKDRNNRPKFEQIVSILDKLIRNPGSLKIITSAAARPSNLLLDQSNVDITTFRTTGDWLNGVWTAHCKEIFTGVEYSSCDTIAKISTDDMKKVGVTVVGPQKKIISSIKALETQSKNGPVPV
Conditions: at 1 µM.

Assay [6] deals with T4, Ephrin type-A receptor 3 (Homo sapiens). As to conditions: at 10 µM.
Assay [7] deals with Ephrin type-A receptor 7 (Homo sapiens) (UniProt Q15375). As to conditions: at 1 µM.
Assay [8] shares this target. Conditions: at 10 µM.
The target of assay [9] is T5, Ephrin type-B receptor 1 (Homo sapiens) (UniProt P54762).
T5 sequence (whole entry): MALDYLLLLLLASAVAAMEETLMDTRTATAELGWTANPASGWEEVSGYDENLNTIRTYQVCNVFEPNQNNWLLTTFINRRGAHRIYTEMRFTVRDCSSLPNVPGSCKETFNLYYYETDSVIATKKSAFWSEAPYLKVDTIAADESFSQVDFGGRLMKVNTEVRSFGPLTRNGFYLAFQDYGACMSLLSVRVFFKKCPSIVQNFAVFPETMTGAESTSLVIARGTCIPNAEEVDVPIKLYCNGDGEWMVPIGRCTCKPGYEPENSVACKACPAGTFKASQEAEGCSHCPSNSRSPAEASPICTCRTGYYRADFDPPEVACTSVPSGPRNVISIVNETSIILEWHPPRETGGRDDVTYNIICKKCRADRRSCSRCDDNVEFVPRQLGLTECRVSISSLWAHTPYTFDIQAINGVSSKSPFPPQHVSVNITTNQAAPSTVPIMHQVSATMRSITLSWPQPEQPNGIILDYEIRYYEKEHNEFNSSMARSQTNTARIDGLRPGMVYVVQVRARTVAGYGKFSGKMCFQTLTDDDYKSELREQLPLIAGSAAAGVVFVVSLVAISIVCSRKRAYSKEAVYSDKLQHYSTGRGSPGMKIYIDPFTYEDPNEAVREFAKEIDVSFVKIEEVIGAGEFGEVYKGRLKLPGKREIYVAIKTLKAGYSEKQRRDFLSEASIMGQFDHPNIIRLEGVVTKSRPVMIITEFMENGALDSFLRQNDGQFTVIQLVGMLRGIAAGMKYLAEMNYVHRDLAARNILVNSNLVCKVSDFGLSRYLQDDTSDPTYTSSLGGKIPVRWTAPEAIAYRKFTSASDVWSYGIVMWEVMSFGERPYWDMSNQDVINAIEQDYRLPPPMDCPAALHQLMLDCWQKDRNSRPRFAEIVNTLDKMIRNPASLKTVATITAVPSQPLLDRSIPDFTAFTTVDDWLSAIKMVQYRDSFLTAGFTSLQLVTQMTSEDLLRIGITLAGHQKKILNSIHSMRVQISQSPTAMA
Conditions: at 1 µM.

The target in assay [10] is T2, Dual specificity tyrosine-phosphorylation-regulated kinase 2 (Homo sapiens). Conditions: at 1 µM.
For assay [11], the target named is Ephrin type-A receptor 5 (Homo sapiens) (UniProt P54756). As to conditions: at 1 µM.
Assay [12] has the same target. As to conditions: at 10 µM.
In assay [13] the target is T6, Ephrin type-A receptor 8 (Homo sapiens) (UniProt P29322).
T6 sequence (whole entry): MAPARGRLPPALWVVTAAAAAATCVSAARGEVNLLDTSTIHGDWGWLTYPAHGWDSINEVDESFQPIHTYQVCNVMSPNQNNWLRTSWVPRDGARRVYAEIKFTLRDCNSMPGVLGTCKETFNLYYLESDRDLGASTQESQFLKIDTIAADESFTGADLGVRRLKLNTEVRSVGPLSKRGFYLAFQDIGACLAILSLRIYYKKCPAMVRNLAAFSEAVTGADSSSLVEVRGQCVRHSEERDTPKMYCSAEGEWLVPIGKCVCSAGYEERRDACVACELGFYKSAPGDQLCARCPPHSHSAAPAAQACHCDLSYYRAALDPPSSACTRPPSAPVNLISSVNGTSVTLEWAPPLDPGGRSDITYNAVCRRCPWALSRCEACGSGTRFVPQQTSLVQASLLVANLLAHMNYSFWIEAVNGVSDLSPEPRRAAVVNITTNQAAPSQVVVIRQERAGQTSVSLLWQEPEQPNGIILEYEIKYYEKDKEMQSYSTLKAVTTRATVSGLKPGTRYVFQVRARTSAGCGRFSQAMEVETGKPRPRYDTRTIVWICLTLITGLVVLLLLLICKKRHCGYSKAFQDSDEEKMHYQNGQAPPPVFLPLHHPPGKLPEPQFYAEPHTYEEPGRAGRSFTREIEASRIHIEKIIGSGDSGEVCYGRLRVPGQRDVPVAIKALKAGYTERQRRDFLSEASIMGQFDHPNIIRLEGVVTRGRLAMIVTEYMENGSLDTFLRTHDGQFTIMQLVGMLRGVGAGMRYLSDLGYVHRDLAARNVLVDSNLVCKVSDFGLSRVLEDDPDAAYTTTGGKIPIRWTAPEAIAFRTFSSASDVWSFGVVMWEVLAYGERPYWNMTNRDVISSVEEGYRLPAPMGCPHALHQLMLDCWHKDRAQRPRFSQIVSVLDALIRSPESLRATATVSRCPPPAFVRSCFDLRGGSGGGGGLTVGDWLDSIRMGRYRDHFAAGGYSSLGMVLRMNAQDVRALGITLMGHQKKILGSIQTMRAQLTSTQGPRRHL
Conditions: at 10 µM.

For assay [14], the target named is Ephrin type-A receptor 4 (Homo sapiens) (UniProt P54764). Conditions: at 1 µM.
Assay [15] deals with T6, Ephrin type-A receptor 8 (Homo sapiens). As to conditions: at 1 µM.

Broadly, the residual activity is the signal under treatment as a percentage of the control signal.

Ephrin type-A receptor 7 (Homo sapiens), sequence (Q15375 28-998 limits assumed): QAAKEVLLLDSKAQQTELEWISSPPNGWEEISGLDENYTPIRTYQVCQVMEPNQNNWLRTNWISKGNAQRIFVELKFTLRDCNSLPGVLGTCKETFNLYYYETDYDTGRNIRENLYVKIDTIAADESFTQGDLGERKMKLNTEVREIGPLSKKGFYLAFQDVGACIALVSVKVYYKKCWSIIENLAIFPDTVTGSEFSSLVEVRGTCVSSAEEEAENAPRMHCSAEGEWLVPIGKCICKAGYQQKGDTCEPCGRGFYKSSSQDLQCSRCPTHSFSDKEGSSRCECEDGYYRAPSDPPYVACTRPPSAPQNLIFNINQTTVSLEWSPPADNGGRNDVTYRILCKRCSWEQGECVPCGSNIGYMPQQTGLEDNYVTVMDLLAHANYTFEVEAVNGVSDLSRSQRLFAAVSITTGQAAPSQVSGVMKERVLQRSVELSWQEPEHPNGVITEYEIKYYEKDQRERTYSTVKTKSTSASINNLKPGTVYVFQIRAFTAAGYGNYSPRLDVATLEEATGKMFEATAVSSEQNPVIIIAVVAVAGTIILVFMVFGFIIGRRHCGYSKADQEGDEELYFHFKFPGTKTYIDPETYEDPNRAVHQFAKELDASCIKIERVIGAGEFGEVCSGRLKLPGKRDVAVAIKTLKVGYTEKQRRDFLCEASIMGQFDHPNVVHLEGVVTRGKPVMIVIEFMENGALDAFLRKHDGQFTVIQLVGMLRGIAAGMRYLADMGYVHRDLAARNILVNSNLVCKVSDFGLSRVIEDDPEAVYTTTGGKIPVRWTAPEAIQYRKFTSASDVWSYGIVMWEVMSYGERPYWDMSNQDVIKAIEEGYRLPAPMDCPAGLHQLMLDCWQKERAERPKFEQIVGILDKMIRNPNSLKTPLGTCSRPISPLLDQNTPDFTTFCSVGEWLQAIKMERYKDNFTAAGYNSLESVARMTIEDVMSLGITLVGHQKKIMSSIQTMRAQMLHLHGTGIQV
Ephrin type-A receptor 5 (Homo sapiens), sequence (P54756 whole entry): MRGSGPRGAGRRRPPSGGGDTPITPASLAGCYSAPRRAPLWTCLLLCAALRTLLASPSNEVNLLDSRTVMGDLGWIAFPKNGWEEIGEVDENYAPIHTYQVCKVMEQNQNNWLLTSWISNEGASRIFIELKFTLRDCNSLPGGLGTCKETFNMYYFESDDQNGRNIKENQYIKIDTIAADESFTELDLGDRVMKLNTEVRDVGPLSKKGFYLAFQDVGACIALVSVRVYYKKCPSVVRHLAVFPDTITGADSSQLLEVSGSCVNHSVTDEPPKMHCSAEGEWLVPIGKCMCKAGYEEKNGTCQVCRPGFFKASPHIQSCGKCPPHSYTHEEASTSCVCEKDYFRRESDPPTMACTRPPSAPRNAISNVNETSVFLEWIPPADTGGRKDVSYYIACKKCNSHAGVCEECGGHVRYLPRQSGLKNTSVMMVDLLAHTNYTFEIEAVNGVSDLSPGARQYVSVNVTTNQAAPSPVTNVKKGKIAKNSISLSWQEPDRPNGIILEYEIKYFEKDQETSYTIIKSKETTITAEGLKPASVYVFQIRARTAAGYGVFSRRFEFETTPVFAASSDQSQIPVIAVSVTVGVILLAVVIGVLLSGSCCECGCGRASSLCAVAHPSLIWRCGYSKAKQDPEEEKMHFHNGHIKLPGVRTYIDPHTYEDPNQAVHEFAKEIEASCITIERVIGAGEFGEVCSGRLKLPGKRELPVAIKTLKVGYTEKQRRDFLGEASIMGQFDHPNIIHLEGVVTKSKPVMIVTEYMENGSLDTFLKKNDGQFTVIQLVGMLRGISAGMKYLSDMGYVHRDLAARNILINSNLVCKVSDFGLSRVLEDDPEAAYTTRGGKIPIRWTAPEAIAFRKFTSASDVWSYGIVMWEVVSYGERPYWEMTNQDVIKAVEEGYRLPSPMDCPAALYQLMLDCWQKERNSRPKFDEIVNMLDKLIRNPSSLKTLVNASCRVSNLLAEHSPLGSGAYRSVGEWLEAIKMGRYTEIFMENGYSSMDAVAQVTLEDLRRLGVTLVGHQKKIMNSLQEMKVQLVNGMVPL
Ephrin type-A receptor 4 (Homo sapiens), sequence (P54764 whole entry): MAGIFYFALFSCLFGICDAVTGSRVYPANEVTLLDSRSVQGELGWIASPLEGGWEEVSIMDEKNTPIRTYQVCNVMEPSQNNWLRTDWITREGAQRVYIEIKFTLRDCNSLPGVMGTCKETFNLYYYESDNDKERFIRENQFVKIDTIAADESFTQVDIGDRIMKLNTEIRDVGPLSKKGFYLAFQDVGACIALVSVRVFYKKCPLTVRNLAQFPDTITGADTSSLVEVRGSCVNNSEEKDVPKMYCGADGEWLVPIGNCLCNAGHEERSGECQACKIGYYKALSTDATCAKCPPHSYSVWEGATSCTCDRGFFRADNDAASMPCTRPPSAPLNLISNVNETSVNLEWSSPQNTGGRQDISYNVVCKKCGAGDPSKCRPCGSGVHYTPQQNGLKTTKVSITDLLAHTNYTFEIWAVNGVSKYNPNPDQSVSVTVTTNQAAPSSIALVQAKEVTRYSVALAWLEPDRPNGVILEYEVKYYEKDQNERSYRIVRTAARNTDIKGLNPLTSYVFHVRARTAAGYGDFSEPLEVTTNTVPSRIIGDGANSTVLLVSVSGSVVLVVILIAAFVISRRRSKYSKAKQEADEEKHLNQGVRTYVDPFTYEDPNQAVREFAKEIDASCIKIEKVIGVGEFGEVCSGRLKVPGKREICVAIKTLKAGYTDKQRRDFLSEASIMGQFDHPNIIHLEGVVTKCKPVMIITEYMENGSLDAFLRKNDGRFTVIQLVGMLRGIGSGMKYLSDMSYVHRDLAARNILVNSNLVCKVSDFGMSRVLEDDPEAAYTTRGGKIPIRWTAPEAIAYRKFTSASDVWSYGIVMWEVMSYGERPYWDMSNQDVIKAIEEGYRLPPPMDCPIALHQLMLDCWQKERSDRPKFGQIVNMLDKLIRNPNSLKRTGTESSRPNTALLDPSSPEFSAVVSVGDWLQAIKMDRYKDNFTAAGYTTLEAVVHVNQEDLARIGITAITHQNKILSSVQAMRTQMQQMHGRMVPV

With `c1ccc(-c2cnc(Nc3ccc(OCCN4CCCC4)cc3)s2)cc1`, the residual activity in assay [1] is 4%; in assay [2], 62%; in [3], 77%; in [4], 60%; in assay [5] it was 104%; in assay [6], 69%. The residual activity worked out at 104% in assay [7], 76% in assay [8] and 104% in assay [9].

Turning to `O=C(c1cc2cc(O)ccc2[nH]1)c1cc2cc(O)ccc2[nH]1`, the residual activity worked out at 2% in assay [1]; 81% in assay [10]; 47% in assay [2]; 83% in assay [3]; 47% in assay [4]; 78% in assay [11]. Also, the residual activity in assay [12] amounted to 32%; in [7] it was 83%; in assay [8], 66%; in assay [13], 73%.

In the case of `Cn1c2ccccc2c2c3c(c4c5ccccc5n(CCC#N)c4c21)CNC3=O`, the residual activity was determined as 36% in [1]; 76% in assay [10]; 66% in assay [2]; 50% in assay [6]; 43% in [7]; 39% in assay [8]. Further, in assay [9], the residual activity came out at 63%.

On to `N#C/C(=C1/Nc2ccccc2S1)c1ccnc(NCCc2cccnc2)n1`, for which the residual activity in [1] was 37%; in [10], 19%; in assay [2] it was 2%; in [14], 123%; in assay [8], 77%; in assay [15] it was 98%. The residual activity in [13] was 83%.
